# Reference: PubChem BioAssay AID588519 (ICCB-Longwood Screening Facility, Harvard Medical School, 2011)
# The whole screen tested about 150,000 compounds, of which about 1,000 (0.67%) were called active. Rule as the data show it: active = % elongation below about 90%; inactive = the rest, inconclusive results apart. This excerpt belongs to a sample that is enriched for actives.
# Target: Genome polyprotein (Poliovirus type 1 (strain Mahoney)) (UniProt P03300)
# Assay: poliovirus RdRp elongation inhibitors, primary screen, biochemical, fluorescence polarization, total intensity (AID 588519); as to z-score: compound at 16.7 µg/mL
# Details: poliovirus polymerase elongation, stronger effect = lower value; for % elongation: compound at 16.7 µg/mL; for z-score: measured here: FP z-score
# [1] = measured here: total intensity read-out
# Chain of Genome polyprotein (Poliovirus type 1 (strain Mahoney)) (P03300 1749-2209 limits assumed): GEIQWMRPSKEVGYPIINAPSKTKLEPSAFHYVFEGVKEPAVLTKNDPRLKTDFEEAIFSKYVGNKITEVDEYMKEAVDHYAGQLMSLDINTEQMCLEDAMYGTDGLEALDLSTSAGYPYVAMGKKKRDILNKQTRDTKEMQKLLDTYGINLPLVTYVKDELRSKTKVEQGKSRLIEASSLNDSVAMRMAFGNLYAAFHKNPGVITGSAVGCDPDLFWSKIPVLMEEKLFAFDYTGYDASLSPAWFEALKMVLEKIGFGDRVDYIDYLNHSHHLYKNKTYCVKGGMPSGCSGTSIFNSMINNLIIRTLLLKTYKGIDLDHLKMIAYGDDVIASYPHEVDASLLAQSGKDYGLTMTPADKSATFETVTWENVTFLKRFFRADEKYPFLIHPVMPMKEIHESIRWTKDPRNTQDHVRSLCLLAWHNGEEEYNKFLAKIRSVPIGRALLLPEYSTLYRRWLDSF
SMILES,% elongation,z-score,% elongation [1]
O=C(CSc1ccccc1)c1ccccc1,79% (active),-2.3,75%
N#CC(=C1C(=O)c2ccccc2C1=O)c1nc2ccccc2[nH]1,80% (active),-2.3,88%
Cc1ccc(CSc2oc(-c3cccs3)nc2S(=O)(=O)c2ccc(C)cc2)cc1,108% (inactive),0.8,109%
Cc1cc(N2CCNCC2)nc(C)n1,102% (inactive),0.1,102%
NC(=O)C1CCN(C(=S)Nc2ccccc2)CC1,103% (inactive),1.1,103%
Cc1cc(C)c2nc(-c3ccco3)cc(C(=O)O)c2c1,96% (inactive),-1.9,93%
O=C(NCc1ccncc1)C1CCN(C(=O)c2cccc(Cl)c2)CC1,99% (inactive),-0.2,102%
CCOC(=O)c1c(N)sc2c1CC(C)(C)OC2,103% (inactive),0.4,106%
Cc1ccc(O)c(NC(=O)c2cccs2)c1,99% (inactive),-0.7,108%
CCOC(=O)c1cnc2c(C)cc(C)cc2c1Nc1ccc(N2CCOCC2)cc1,107% (inactive),0.5,110%
COc1ccccc1Cn1cccc1C1=NC(C(C)C)CO1 (stereo unspecified),101% (inactive),0.2,103%
CN(C)C(=O)CCSc1nc2cc(Cl)ccc2o1,103% (inactive),0.3,102%
COC(=O)c1cc(N2CCNCC2)nc2ccccc12,88% (active),-1.4,88%
COC(=O)c1sc(C)cc1OC(=O)c1ccc(OC)cc1,99% (inactive),-0.2,100%
CCOC(=O)c1sc(NC(=O)/C=C/c2ccc(Cl)cc2)cc1C,102% (inactive),0.3,106%
N#CSc1ccc(N2CCCCC2)cc1,99% (inactive),-0.2,100%
CCCCN(C)C(=O)C1CCN(c2nn3cc(-c4ccc(OC)cc4)nc3s2)CC1,104% (inactive),0.4,105%
O=S(=O)(c1cc(S(=O)(=O)C(F)(F)F)c(Cl)c(S(=O)(=O)C(F)(F)F)c1)C(F)(F)F,98% (inactive),-0.2,95%
Nn1c(SCC(=O)Nc2ccc(S(=O)(=O)N3CCCC3)cc2)nnc1-c1ccccc1,76% (active),-5.5,80%
CC(C)(C)NC(=O)C1CCN(S(=O)(=O)c2ccccc2)CC1,101% (inactive),0.1,103%
CSc1ccc(/C=N/NC(N)=S)cc1,98% (inactive),-0.7,63%

SMILES,% elongation,z-score,% elongation [1]
CSc1nc(=O)n(Cc2ccccn2)c2c1CCC2,101% (inactive),0.1,104%
COc1cccc(CN2CCc3nc(SCC(=O)Nc4ccccc4)[nH]c(=O)c3C2)c1,107% (inactive),-0.1,111%
C=C(C)CNC(=S)N1CCNCC1,99% (inactive),0.1,105%
Cc1ccc2[nH]c(=O)c(CNCCCN(C)C)cc2c1,100% (inactive),-0.2,102%
CC(=O)Oc1c[n+]([O-])n(-c2ccccc2)n1,97% (inactive),-0.6,100%
O=C1CCC(=O)N1OCC1CCCN2CCCCC12 (stereo unspecified),104% (inactive),0.1,108%
CC(C)(C)C1C/C(=C/c2ccco2)C(=O)/C(=C/c2ccco2)C1 (stereo unspecified),76% (inactive),-3.3,189%
CCN(Cc1ccccc1)C(=O)c1cccc(N2C(=O)CCC2=O)c1,101% (inactive),-0.5,103%
O=C(CSc1ccc(Br)cc1)c1ccco1,97% (inactive),-0.9,89%
CC(C)NC(=O)CCc1c[nH]c2ccccc12,62% (active),-4.7,68%
O=C(O)CSc1nnc(-c2ccccc2)n1-c1ccccc1,101% (inactive),-0.2,102%
O=C(CSc1nc2c(c(=O)[nH]1)CN(Cc1ccc3c(c1)OCO3)CC2)Nc1cc(F)ccc1F,108% (inactive),0,107%
CC(C)/C=N/NC(=O)c1ccccc1,103% (inactive),0.3,103%
CCc1nc(NCc2ccccc2)c(C#N)c2c1COC(C)(C)C2,107% (inactive),0.4,112%
CN(C)/C=C1/C(=O)Nc2ccccc21,98% (inactive),-0.1,103%
CCOC(=O)c1c(NC(=O)c2cc(-c3ccc(Cl)cc3)on2)sc2c1CCCC2,84% (active),-3,85%
OC(c1nc2ccccc2[nH]1)C(O)C(O)C(O)c1nc2ccccc2[nH]1 (stereo unspecified),99% (inactive),-0.6,104%
Cc1nc(N(CC(=O)OC2CC(C)CCC2C(C)C)S(=O)(=O)c2ccc(N)cc2)c(C)n1N (stereo unspecified),102% (inactive),0.1,92%
CS(=O)(=O)C1=NSC2=NC(=O)/C(=C\c3ccco3)C(=N)N21,66% (active),-10.9,23%
CC(C)Sc1n[nH]c(=S)n1N,83% (active),-1.9,88%
COC(=O)c1cc(-c2cccs2)nc2ccccc12,101% (inactive),-0.1,101%
